# Assay results published in the supplement of paper PMC9135407.
# Where “and” joins values, the source holds several entries; their conditions need not be identical. Identical values can stand only once. Counter-ions that a name gives are not always drawn. Among all 5,800 compounds or so, about 620 (11%) showed activity. What follows is part of a selection rich in actives, with near analogues and random picks from the rest. Unmarked numbers belong to inactive results.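 Rule for the calls: active = score above a cut-off or among the top three wells of a plate; in these data no inactive exceeds 0.85.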
# System: primary human hepatic stellate cells (donor 1)
# Assay: scaled lipid accumulation score (0 = DMSO-like, 1 = nortriptyline-like); higher = stronger HSC inactivation (lipid re-accumulation), active = hit call of the paper
# Details: 48 h
# [1] = library stock concentration: 10 mM
# [2] = library stock concentration: 1 mM
# [3] = library stock concentration: 4.8 mM
# [4] = library stock concentration: 3.33 mM
# [5] = library stock concentration: 80 uM
# [6] = library stock concentration: 400 uM
# [7] = library stock concentration: 2 mM
smiles,measurement,setting,value
"CCS(=O)(=O)N(C)[C@H]1c2cc(C#N)ccc2OC(C)(C)[C@@H]1O [(-)-[3R,4S]-Chromanol 293B]",scaled lipid accumulation score,[1],0.037
NC(CCC(=O)NC(CSN=O)C(=O)NCC(=O)O)C(=O)O [S-Nitroso-L-glutathione],scaled lipid accumulation score,[2],0.026
CNS(=O)(=O)c1ccc(NC(=O)c2ccccc2C(=O)O)cc1 [Phthalysulfathiazole],scaled lipid accumulation score,[3],≤ 0
O=C1c2cccc(O)c2C(=O)c2c(O)cccc21 [Danthron],scaled lipid accumulation score,library stock concentration: 8.3 mM,0.038
O=C1C(SCCO)=C(SCCO)C(=O)c2ccccc21 [listing 1 of 3 here],scaled lipid accumulation score,[1],0.156
N[C@@H](CO)c1ccccc1 [(R)-(-)-2-Phenylglycinol],scaled lipid accumulation score,[2],≤ 0
O=C1C(SCCO)=C(SCCO)C(=O)c2ccccc21 [listing 2 of 3 here],scaled lipid accumulation score,library stock concentration: 16.1 mM,1.05 (active)
O=C1C(SCCO)=C(SCCO)C(=O)c2ccccc21 [listing 3 of 3 here],scaled lipid accumulation score,[1],1.2 (active)
CCN(c1ccccc1)c1cc(=NC)n(C)c(C)n1,scaled lipid accumulation score,[1],≤ 0
CN(C)CCCCCCOc1ccc(-n2ccnc2)cc1,scaled lipid accumulation score,[2],0.054 and 0.003
NC(N)=N[C@@H](CCC(=O)O)C(=O)O [.alpha.-Guanidinoglutaric Acid],scaled lipid accumulation score,[2],≤ 0
NC(N)=N[C@@H](CCC(=O)O)C(=O)O [alpha-Guanidinoglutaric acid],scaled lipid accumulation score,[1],≤ -0.007
O=C(Nc1cccc(C(F)(F)F)c1)Nc1cc(S(=O)(=O)NC2CC2)ccc1-c1ccsc1,scaled lipid accumulation score,[4],0.022
same,scaled lipid accumulation score,[1],0.632
OC(CC1c2ccccc2-c2cncn21)C1CCCCC1 (centres undefined),scaled lipid accumulation score,[4],≤ -0.009
same,scaled lipid accumulation score,[1],0.209
Cc1ccc(Nc2c(F)cccc2Cl)c(CC(=O)O)c1 [Lumiracoxib],scaled lipid accumulation score,[4],≤ 0
same,scaled lipid accumulation score,[1],0.025
Cc1ccc(Nc2c(F)cccc2Cl)c(CC(=O)O)c1,scaled lipid accumulation score,[1],≤ 0
CCCCC[C@H](O)/C=C/[C@@H]1c2cc(CCCCC(=O)O)n(-c3ccccc3)c2C[C@H]1O [Piriprost (potassium salt)],scaled lipid accumulation score,[2],≤ 0
CN1CCc2ccccc2Cc2[nH]c3ccccc3c2CC1,scaled lipid accumulation score,[1],0.244
O=c1c2ccccc2nc2n1CCc1c-2[nH]c2ccccc12 [Rutaecarpine] [listing 1 of 2 here],scaled lipid accumulation score,[1],0.975 (active)
O=c1c2ccccc2nc2n1CCc1c-2[nH]c2ccccc12 [Rutaecarpine] [listing 2 of 2 here],scaled lipid accumulation score,[4],≤ 0
same,scaled lipid accumulation score,[1],0.58
CCC(CC)(NC(=O)C(C)C)C(=O)N[C@@H](CCCN=C(N)N)C(=O)NC1(C(=O)NC(c2ccc(F)cc2)c2ccc(F)cc2)CCCC1,scaled lipid accumulation score,[4],≤ -0.009
same,scaled lipid accumulation score,[1],≤ 0
Cc1cnc(-c2cc(N3CCN(C(=O)CCS(C)(=O)=O)CC3)ncc2Cl)c(C)c1,scaled lipid accumulation score,[4],≤ 0
same,scaled lipid accumulation score,[1],≤ 0
CCC(C)[C@H](NC(=O)[C@H](CCCCN)NC(=O)[C@H](CCCCN)NC(=O)[C@H](C)NC(=O)[C@H](CC(C)C)NC(=O)[C@H](C)NC(=O)[C@H](C)NC(=O)[C@H](CC(C)C)NC(=O)[C@H](C)NC(=O)[C@H](CCCCN)NC(=O)[C@H](CC(C)C)NC(=O)[C@H](CC(N)=O)NC(=O)[C@@H](N)[C@@H](C)CC)C(=O)N[C@@H](CC(C)C)C(N)=O (some centres undefined) [Mastoparan],scaled lipid accumulation score,library stock concentration: 3 mM,≤ -0.012
c1cncc(CN2CCC(n3ncc4c(N5CCOCC5)nc(-c5ccc6[nH]ccc6c5)nc43)CC2)c1,scaled lipid accumulation score,[4],1.19 (active)
same,scaled lipid accumulation score,[1],1.19 (active)
COC(=O)Nc1ccc(-c2nc(N3CCOCC3)c3cnn(C4CCN(C(=O)OC)CC4)c3n2)cc1,scaled lipid accumulation score,[4],≤ 0
same,scaled lipid accumulation score,[1],≤ 0
CNC(=O)Nc1ccc(-c2nc(N3CC4CCC(C3)O4)c3cnn(C4CCC5(CC4)OCCO5)c3n2)cc1,scaled lipid accumulation score,[5],≤ 0
same,scaled lipid accumulation score,[6],0.006
same,scaled lipid accumulation score,[7],≤ 0
same,scaled lipid accumulation score,[4],≤ 0
same,scaled lipid accumulation score,[1],0.733 and 0.772
CN(C)[C@@H]1C(O)=C(C(=O)NCNCCCC[C@H](N)C(=O)O)C(=O)[C@@]2(O)C(O)=C3C(=O)c4c(O)cccc4[C@@](C)(O)[C@H]3C[C@@H]12 [Lymecycline],scaled lipid accumulation score,,0.003
CC(C)(C)OC(=O)Nc1cccc2[nH]ccc12 [(1H-Indol-4-yl)-Carbamic Acid tert-butyl ester],scaled lipid accumulation score,[2],≤ 0
C[C@@H](N)c1ccc(C(=O)Nc2ccnc3[nH]ccc23)cc1.Cl.Cl,scaled lipid accumulation score,[1],1.13 (active)
C[C@@H](N)c1ccc(C(=O)Nc2ccnc3[nH]ccc23)cc1,scaled lipid accumulation score,[5],≤ -0.009
same,scaled lipid accumulation score,[6],≤ -0.009
same,scaled lipid accumulation score,[7],0.069
CCCCCCCCCCCCCC=CC(O)C(COP(=O)(O)O)NC(=O)CCCCCCC (centres undefined) [C-8 Ceramide-1-phosphate],scaled lipid accumulation score,[2],≤ 0
Nc1nc(F)nc2c1ncn2[C@@H]1O[C@H](COP(=O)(O)O)[C@@H](O)[C@@H]1O [Fludarabine Phosphate],scaled lipid accumulation score,[4],0.514
same,scaled lipid accumulation score,[1],0.748
CN1CCN(C(c2ccccc2)c2ccccc2)CC1 [Cyclizine],scaled lipid accumulation score,library stock concentration: 7.5 mM,0.186
same,scaled lipid accumulation score,[1],0.521
CN1CCN(C(c2ccccc2)c2ccccc2)CC1 [Cyclizine hydrochloride],scaled lipid accumulation score,,0.648
CN1CCCN(C(c2ccccc2)c2ccc(Cl)cc2)CC1.Cl.Cl (centres undefined) [Homochlorcyclizine dihydrochloride],scaled lipid accumulation score,,0.879 (active)
CN1CCN(C(c2ccccc2)c2ccccc2)CC1 [Cyclizine 2HCl],scaled lipid accumulation score,[4],≤ 0
same,scaled lipid accumulation score,[1],0.742
CN1CCN(C(c2ccccc2)c2ccc(Cl)cc2)CC1 (centres undefined) [Chlorcyclizine hydrochloride],scaled lipid accumulation score,,0.377
same,scaled lipid accumulation score,library stock concentration: 5.9 mM,0.391
[Cl-].[Li+] [Lithium Chloride],scaled lipid accumulation score,[1],≤ -0.07
COC(=O)C1=C(C)NC(C)=C(C(=O)OC)C1c1cccc(NC(=O)NCCCN2CCC(c3cccc(OC)c3)CC2)c1,scaled lipid accumulation score,[1],0.68
CC1CCN(c2cc(N3CCN(C)CC3)ccc2NC(=O)c2cc(C#N)c[nH]2)CC1 [listing 1 of 2 here],scaled lipid accumulation score,[1],1.32 (active)
COc1cc(N2CCN(C)CC2)ccc1Nc1nc(N)c(C(=O)c2c(Cl)cccc2Cl)s1,scaled lipid accumulation score,[5],0.02
same,scaled lipid accumulation score,[6],≤ -0.009
same,scaled lipid accumulation score,[7],0.155
same,scaled lipid accumulation score,[1],0.8
CC1CCN(c2cc(N3CCN(C)CC3)ccc2NC(=O)c2cc(C#N)c[nH]2)CC1 [listing 2 of 2 here],scaled lipid accumulation score,[5],0.044
same,scaled lipid accumulation score,[6],≤ -0.016
same,scaled lipid accumulation score,[7],≤ -0.016
"CCCC/C=C/C=C/C=C/CCCCCCCC(=O)OC [9(Z),11(E),13(E)-Octadecatrienoic Acid methyl ester]",scaled lipid accumulation score,[2],≤ 0
CC(=O)c1cc2c(cc1O)OC(C)(C)C=C2 [Eupatoriochromene],scaled lipid accumulation score,[1],0.066
Nc1ncnc2c1c(-c1ccc(Oc3ccccc3)cc1)cn2C1CCCC1,scaled lipid accumulation score,[1],≤ -0.07
Nc1ncnc2c1c(-c1cccc(OCc3ccccc3)c1)cn2C1CC(CN2CCCC2)C1 (centres undefined),scaled lipid accumulation score,[1],0.36
C=CC(=O)N1CCC[C@@H](n2nc(-c3ccc(Oc4ccccc4)cc3)c3c(N)ncnc32)C1,scaled lipid accumulation score,[5],≤ -0.009
same,scaled lipid accumulation score,[6],0.313
same,scaled lipid accumulation score,[7],0.033
same,scaled lipid accumulation score,[4],≤ 0
same,scaled lipid accumulation score,[1],≤ 0 and 0.22
Nc1ncnc2c1c(-c1cccc(OCc3ccccc3)c1)cn2C1CC(CN2CCC2)C1 (centres undefined),scaled lipid accumulation score,[5],0.167
same,scaled lipid accumulation score,[6],0.351
same,scaled lipid accumulation score,[7],0.67
same,scaled lipid accumulation score,[1],0.657
Nc1ncnc2c1c(-c1cccc(OCc3ccccc3)c1)cn2[C@H]1C[C@H](CN2CCCC2)C1,scaled lipid accumulation score,[4],1.09 (active)
Nc1ncnc2c1c(-c1cccc(OCc3ccccc3)c1)cn2[C@H]1C[C@@H](CN2CCC2)C1,scaled lipid accumulation score,[4],0.894 (active)
same,scaled lipid accumulation score,[1],1.01 (active)
COc1cc(O)c2c(c1)/C=C/C[C@H](O)[C@H](O)C(=O)/C=C\C[C@H](C)OC2=O [5z-7-oxozeaenol],scaled lipid accumulation score,[5],≤ -0.016
same,scaled lipid accumulation score,[6],≤ -0.016
same,scaled lipid accumulation score,[7],≤ -0.016
same,scaled lipid accumulation score,[1],0.613
CN1C(CCl)Nc2cc(Cl)c(S(N)(=O)=O)cc2S1(=O)=O (centres undefined),scaled lipid accumulation score,[1],0.013
CN1C(CCl)Nc2cc(Cl)c(S(N)(=O)=O)cc2S1(=O)=O (centres undefined) [Methyclothiazide],scaled lipid accumulation score,[4],≤ 0
same,scaled lipid accumulation score,[1],≤ -0.001
"COC(=O)CCC[C@H](O)[C@H](O)CO [5(S),6(R)-7-trihydroxymethyl Heptanoate]",scaled lipid accumulation score,[2],≤ 0
NC[C@@H]1CC[C@@H](N)[C@@H](O[C@H]2[C@H](O)[C@@H](O[C@H]3O[C@H](CO)[C@@H](O)[C@H](N)[C@H]3O)[C@H](N)C[C@@H]2N)O1 [Dibekacin],scaled lipid accumulation score,[1],0.108
CC(C)(C)NC[C@H](O)c1ccc(O)c(CO)c1,scaled lipid accumulation score,[1],≤ 0
CC(C)(C)NCC(O)c1ccc(O)c(CO)c1 (centres undefined) [Albuterol hemisulfate],scaled lipid accumulation score,[1],≤ 0
O=C(O)c1ccc2ccccc2c1O.OCc1cc(C(O)CNCCCCCCOCCCCc2ccccc2)ccc1O (centres undefined) [Salmeterol xinafoate],scaled lipid accumulation score,[1],0.978 (active)
OCc1cc(C(O)CNCCCCCCOCCCCc2ccccc2)ccc1O (centres undefined) [Salmeterol] [listing 1 of 2 here],scaled lipid accumulation score,[1],1.08 (active)
CC(C)(C)NCC(O)c1ccc(O)c(CO)c1 (centres undefined),scaled lipid accumulation score,[1],0.076
OCc1cc(C(O)CNCCCCCCOCCCCc2ccccc2)ccc1O (centres undefined) [Salmeterol] [listing 2 of 2 here],scaled lipid accumulation score,,0.275
same,scaled lipid accumulation score,[3],0.553
same,scaled lipid accumulation score,[1],0.62
CC(CCc1ccccc1)NCC(O)c1ccc(O)c(C(N)=O)c1 (centres undefined) [Labetalol HCl],scaled lipid accumulation score,[4],≤ 0
same,scaled lipid accumulation score,[1],0.464
CC(CCc1ccccc1)NCC(O)c1ccc(O)c(C(N)=O)c1 (centres undefined) [Labetalol hydrochloride],scaled lipid accumulation score,,0.321
same,scaled lipid accumulation score,[1],0.546 and 0.164
CC(C)(C)NCC(O)c1ccc(O)c(CO)c1 (centres undefined) [Salbutamol],scaled lipid accumulation score,,≤ 0
CC(CCc1ccccc1)NCC(O)c1ccc(O)c(C(N)=O)c1 (centres undefined),scaled lipid accumulation score,[1],0.089
